{"source": "the antibiotic and cytotoxicity screens of Wong et al. (2023)", "note": "The whole screen tested about 39,000 compounds, of which about 3,300 (8.5%) were called active. The list comes from a sample in which actives are over-represented; it also holds similar structures and randomly drawn compounds."}
{"tested_on": "HepG2", "assay": "cytotoxicity call (relative viability < 0.9)", "settings": "10 µM"}
{"smiles": "O=C(C[C@H]1CC[C@@H]2[C@H](COC[C@H](O)CN2C(=O)c2ccccc2F)O1)N1CCN(c2ccccc2)CC1", "cytotoxicity call": "inactive"}
{"smiles": "C[C@H]1CN([C@@H](C)CO)C(=O)Cc2cc(NC(=O)NC3CCCCC3)ccc2O[C@H]1CN(C)S(C)(=O)=O", "cytotoxicity call": "inactive"}
{"smiles": "C[C@@H]1CCCCO[C@H](CN(C)Cc2ccc(Cl)c(Cl)c2)[C@@H](C)CN([C@@H](C)CO)C(=O)c2cc(N(C)C)ccc2O1", "cytotoxicity call": "inactive"}
{"smiles": "C(=N\\c1nc2ccccc2[nH]1)/N(c1ccccc1)c1ccccc1", "cytotoxicity call": "active"}
{"smiles": "COCC#Cc1ccc([C@H]2[C@@H](CO)N3C(=O)CN(C(=O)c4ccncc4)C[C@@H]23)cc1", "cytotoxicity call": "inactive"}
{"smiles": "CC(C)CC#Cc1ccc2c(c1)O[C@H](CN(C)C(=O)c1ccccn1)[C@@H](C)CN([C@@H](C)CO)S2(=O)=O", "cytotoxicity call": "inactive"}
{"smiles": "Cc1cc(C(=O)Nc2cccc3c2O[C@@H](CN(C)C(=O)NC(C)C)[C@H](C)CN([C@H](C)CO)C3=O)n(C)n1", "cytotoxicity call": "inactive"}
{"smiles": "C[C@@H]1CN([C@@H](C)CO)S(=O)(=O)c2ccc(-c3cncnc3)cc2O[C@@H]1CN(C)C(=O)Cc1ccncc1", "cytotoxicity call": "inactive"}
{"smiles": "C[C@@H]1CCCCO[C@H](CN(C)C(=O)Cc2ccccc2)[C@H](C)CN([C@H](C)CO)C(=O)c2cc(NS(=O)(=O)c3ccc(F)cc3)ccc2O1", "cytotoxicity call": "inactive"}
{"smiles": "Cc1ccc(O)c(C(C)(C)C)c1", "cytotoxicity call": "inactive"}
{"smiles": "C[C@H](CO)N1C[C@H](C)[C@@H](CN(C)S(=O)(=O)c2cn(C)cn2)Oc2ccc(NC(=O)Cc3cn(C)c4ccccc34)cc2C1=O", "cytotoxicity call": "inactive"}
{"smiles": "O=c1c(O)c(-c2ccccc2)oc2cc(O)ccc12", "cytotoxicity call": "inactive"}
{"smiles": "CC(=O)O.N=C(N)NN=Cc1c(Cl)cccc1Cl", "cytotoxicity call": "inactive"}
{"smiles": "CC(C)c1nc(N(C)S(C)(=O)=O)nc(-c2ccc(F)cc2)c1C=CC(O)CC(O)CC(=O)[O-].[Ca+2]", "note": "(configuration not stated)", "cytotoxicity call": "inactive"}
{"smiles": "C[C@@H]1CCCCO[C@@H](CN(C)CC2CC2)[C@H](C)CN([C@H](C)CO)C(=O)c2cc(NC(=O)CCC(F)(F)F)ccc2O1", "cytotoxicity call": "inactive"}
{"smiles": "C[C@@H]1CN([C@@H](C)CO)C(=O)c2c(c3ccccc3n2C)-c2ccccc2CO[C@@H]1CN(C)S(=O)(=O)c1ccc(C(F)(F)F)cc1", "cytotoxicity call": "inactive"}
{"smiles": "C[C@@H]1CC=CC[C@H](c2cccc(Cl)c2)NC(=O)[C@@H](Cc2ccccc2)N(C)C(=O)c2ccccc2O1", "cytotoxicity call": "inactive"}
{"smiles": "Cc1noc(C)c1NC(=O)N(C)C[C@H]1Oc2ccc(NC(=O)c3ccncc3)cc2C(=O)N([C@@H](C)CO)C[C@H]1C", "cytotoxicity call": "inactive"}
{"smiles": "C[C@@H]1CCCCO[C@@H](CN(C)CC2CCCCC2)[C@@H](C)CN([C@H](C)CO)C(=O)c2cc(NC(=O)C3CCCCC3)ccc2O1", "cytotoxicity call": "inactive"}
{"smiles": "COc1ccccc1CNC(=O)C[C@@H]1C[C@H]2c3cc(NC(=O)c4ccc5c(c4)OCO5)ccc3O[C@H]2[C@H](CO)O1", "cytotoxicity call": "inactive"}
{"smiles": "COc1ccc(NC(=O)N(C)C[C@@H]2Oc3ccc(NC(=O)Nc4cccc5ccccc45)cc3CC(=O)N([C@H](C)CO)C[C@H]2C)cc1", "cytotoxicity call": "inactive"}
{"smiles": "O=S1(=O)CC=CC1", "cytotoxicity call": "inactive"}
{"smiles": "COC(=O)CC[C@H]1CCCNC1", "cytotoxicity call": "inactive"}
{"smiles": "CC12CC(OC1=O)C1(C)CCC3(C)C(=CCC4C5(C)CCC(O)C(C)(C)C5CCC43C)C1C2", "note": "(configuration not stated)", "cytotoxicity call": "inactive"}
{"smiles": "O=C(C[C@H]1C=C[C@@H](NC(=O)c2ccc(F)cc2)[C@@H](CO)O1)NCc1ccncn1", "cytotoxicity call": "inactive"}
{"smiles": "CCNC(=O)C[C@H]1CC[C@@H]2[C@H](COC[C@@H](O)CN2C(=O)Nc2c(C)noc2C)O1", "cytotoxicity call": "inactive"}
{"smiles": "C[C@H](CO)N1C[C@H](C)[C@@H](CN(C)C(=O)Nc2ccc(C(F)(F)F)cc2)Oc2c(NC(=O)NC3CCCCC3)cccc2C1=O", "cytotoxicity call": "inactive"}
{"smiles": "C[C@@H]1CN([C@H](C)CO)C(=O)Cc2cc(NS(=O)(=O)c3ccc(Cl)cc3)ccc2O[C@@H]1CN(C)Cc1ccc(Oc2ccccc2)cc1", "cytotoxicity call": "active"}
{"smiles": "COc1ccc(S(=O)(=O)Nc2ccc3c(c2)C(=O)N([C@@H](C)CO)C[C@H](C)[C@@H](CN(C)C(=O)Nc2ccc(F)cc2)OCCCC[C@@H](C)O3)cc1", "cytotoxicity call": "active"}
{"smiles": "C[C@@H]1CN([C@@H](C)CO)S(=O)(=O)c2ccc(C#Cc3ccccc3F)cc2O[C@@H]1CN(C)CC1CC1", "cytotoxicity call": "inactive"}
{"smiles": "C[C@H]1CN([C@@H](C)CO)C(=O)c2c(c3ccccc3n2C)-c2ccccc2CO[C@@H]1CN(C)Cc1ccc2c(c1)OCCN2C", "cytotoxicity call": "active"}
{"smiles": "C[C@@H]1CN([C@H](C)CO)C(=O)c2cc(NC(=O)CCCN(C)C)ccc2O[C@@H](C)CCCCO[C@@H]1CN(C)Cc1ccc(C(F)(F)F)cc1", "cytotoxicity call": "inactive"}
{"smiles": "CC(C)NC(=O)Nc1ccc2c(c1)C(=O)N([C@H](C)CO)C[C@@H](C)[C@@H](CN(C)C(=O)Nc1ccc3c(c1)OCO3)O2", "cytotoxicity call": "inactive"}
{"smiles": "C[C@@H]1CN([C@@H](C)CO)C(=O)c2cc(NS(=O)(=O)c3cccs3)ccc2O[C@H]1CN(C)S(C)(=O)=O", "cytotoxicity call": "inactive"}
{"smiles": "Cc1csc(-c2nnc(Nc3ccc(Oc4ncccc4-c4ccnc(N)n4)cc3)c3ccccc23)c1", "cytotoxicity call": "active"}
{"smiles": "COc1ccc(CN(C)C[C@@H]2Oc3ccc(NC(=O)Nc4cccc5ccccc45)cc3CC(=O)N([C@H](C)CO)C[C@@H]2C)cc1", "cytotoxicity call": "inactive"}
{"smiles": "C[C@H](CO)N1C[C@H](C)[C@H](CN(C)Cc2ccc(C(F)(F)F)cc2)OCCCC[C@H](C)Oc2ccc(NC(=O)c3ccncc3)cc2C1=O", "cytotoxicity call": "inactive"}
{"smiles": "Cc1ccc(-c2ccc3c(c2)O[C@@H](CN(C)C(=O)CN(C)C)[C@H](C)CN([C@@H](C)CO)S3(=O)=O)cc1", "cytotoxicity call": "inactive"}
{"smiles": "COc1ccc(S(=O)(=O)Nc2cccc3c2O[C@H](CN(C)S(=O)(=O)c2c(C)noc2C)[C@@H](C)CN([C@H](C)CO)C3=O)cc1", "cytotoxicity call": "inactive"}
{"smiles": "C[C@H]1CN([C@@H](C)CO)C(=O)c2cc(NS(=O)(=O)c3ccc(F)cc3)ccc2O[C@@H]1CN(C)Cc1ccc(Cl)c(Cl)c1", "cytotoxicity call": "active"}
{"smiles": "C[C@@H]1CN([C@@H](C)CO)C(=O)c2cccc(NC(=O)Nc3ccc(C(F)(F)F)cc3)c2O[C@@H]1CN(C)Cc1ccc(C(F)(F)F)cc1", "cytotoxicity call": "inactive"}
{"smiles": "CC1(C)CCC(c2ccc(Cl)cc2)=C(CN2CCN(c3ccc(C(=O)NS(=O)(=O)c4ccc(N[C@@H](CCN5CCOCC5)CSc5ccccc5)c(S(=O)(=O)C(F)(F)F)c4)cc3)CC2)C1", "cytotoxicity call": "active"}
{"smiles": "O=S(=O)(NCC[C@H]1CC[C@H](NS(=O)(=O)c2ccccc2Cl)[C@@H](CO)O1)c1ccc(F)cc1", "cytotoxicity call": "active"}
{"smiles": "O=C(C[C@@H]1CC[C@H]2[C@@H](COC[C@@H](O)CN2C(=O)Nc2ccc(Cl)cc2)O1)NCCc1ccncc1", "cytotoxicity call": "inactive"}
{"smiles": "C[C@H](CO)N1C[C@H](C)[C@@H](CN(C)S(=O)(=O)c2ccccc2)OCCCC[C@H](C)Oc2ccc(NS(=O)(=O)c3ccc(Cl)cc3)cc2C1=O", "cytotoxicity call": "inactive"}
{"smiles": "COCCN1C(=O)C2=C(C1=O)[C@H]1N(C)c3ccccc3[C@@]13C[C@@H](CO)N(C(C)=O)C3=N2", "cytotoxicity call": "inactive"}
{"smiles": "O=C(C[C@@H]1C[C@@H]2c3cc(NS(=O)(=O)c4ccccc4)ccc3O[C@@H]2[C@@H](CO)O1)NC1CCCCC1", "cytotoxicity call": "inactive"}
{"smiles": "Cc1cc(C(=O)Nc2cccc3c2O[C@H](CN(C)S(=O)(=O)c2ccc(Cl)cc2)[C@@H](C)CN([C@H](C)CO)C3=O)n(C)n1", "cytotoxicity call": "inactive"}
{"smiles": "CN1CCN(C(=O)C[C@@H]2C=C[C@H](NC(=O)Cc3ccccn3)[C@@H](CO)O2)CC1", "cytotoxicity call": "inactive"}
{"smiles": "C[C@@H]1CN([C@H](C)CO)C(=O)c2cc(NC(=O)Nc3cccc4ccccc34)ccc2O[C@@H](C)CCCCO[C@H]1CN(C)Cc1ccccc1", "cytotoxicity call": "active"}
{"smiles": "CO[C@@H]1CN(C)C(=O)c2ccc(NS(=O)(=O)CC(F)(F)F)cc2OC[C@@H](C)N(C(=O)c2ccc3c(c2)OCO3)C[C@@H]1C", "cytotoxicity call": "inactive"}
{"smiles": "COc1ccc([C@@H]([C@H](Cc2ccccc2)OC(C)=O)N2C[C@H]3[C@@H]([C@@H](O)c4ccccc4)ON(C)[C@H]3[C@@H]2Cc2ccccc2)cc1", "cytotoxicity call": "active"}
{"smiles": "C[C@H](CO)N1C[C@H](C)[C@H](CN(C)CC2CC2)Oc2ccc(NS(=O)(=O)c3ccccc3)cc2CC1=O", "cytotoxicity call": "inactive"}
{"smiles": "COc1ccc(CNC(=O)C[C@H]2CC[C@H]3[C@@H](COc4ccc(NC(=O)C5CC5)cc4C(=O)N3C)O2)cc1", "cytotoxicity call": "inactive"}
{"smiles": "O=C(C[C@H]1CC[C@@H]2[C@H](COC[C@@H](O)CN2C(=O)c2ccccc2F)O1)N1CCN(c2ccccc2)CC1", "cytotoxicity call": "inactive"}
{"smiles": "C[C@H]1CN([C@@H](C)CO)C(=O)c2cc(NC(=O)Nc3ccc(C(F)(F)F)cc3)ccc2O[C@H]1CN(C)Cc1ccc(Oc2ccccc2)cc1", "cytotoxicity call": "active"}
{"smiles": "C[C@@H]1CN([C@@H](C)CO)C(=O)Cc2cc(NC(=O)Nc3ccc4c(c3)OCO4)ccc2O[C@@H]1CN(C)Cc1ccc(Oc2ccccc2)cc1", "cytotoxicity call": "active"}
{"smiles": "C[C@H]1CN([C@@H](C)CO)C(=O)c2cccc(NC(=O)CCCCCC(=O)Nc3ccccc3N)c2O[C@@H]1CN(C)Cc1ccc(Cl)c(Cl)c1", "cytotoxicity call": "active"}
{"smiles": "COc1ccc(NC(=O)Nc2ccc3c(c2)C(=O)N([C@@H](C)CO)C[C@@H](C)[C@H](CN(C)S(=O)(=O)c2ccccc2)OCCCC[C@@H](C)O3)cc1", "cytotoxicity call": "inactive"}
{"smiles": "COC(=O)[C@@H](NC(=O)Cn1cc(COc2ccccc2/C=C(C)/C=C/C(=O)NO)nn1)c1ccccc1", "cytotoxicity call": "active"}
{"smiles": "C=CCNC(=O)[C@H]1[C@@H]2C(=O)O[C@@H](c3ccccc3)[C@@H](c3ccccc3)N2[C@@H](c2ccc(OCCO)cc2)[C@]12C(=O)Nc1ccc(C#CC3=CCCCC3)cc12", "cytotoxicity call": "inactive"}
{"smiles": "C[C@@H]1CCCCO[C@H](CN(C)C(=O)C2CCCCC2)[C@@H](C)CN([C@H](C)CO)C(=O)c2cc(NS(=O)(=O)c3ccc(Cl)cc3)ccc2O1", "cytotoxicity call": "inactive"}
